# Sampled rows, rich in hits. Any-hit rate of the full collection: about 2.2%.
# KLF5 inh = kruppel-like factor 5 inhibition | DLD-1 KLF5 promoter-luciferase reporter, luminescence | inhibition, % at 5 µM | 290,000 tested, 0.23% active;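 active = inhibition above a per-plate limit of that plate's mean compound inhibition plus 3 SD, cut at about 60% in these data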;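 note: higher means less KLF5 promoter-driven luciferase light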
# IEC-6 tox-1 = IEC-6 cytotoxicity, counter-screen for KLF5 inhibitors; 290,000 tested, 0.78% active; luminescence viability; inhibition, % at 5 µM; AID 1825
# Ba/F3 V617F tox = lowers viability of Ba/F3 cells expressing EpoR and JAK2V617F; ATP luminescence; inhibition, % at 5.6 µM; 220,000 tested, 1.1% active; AID 1446;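 active = inhibition above the campaign mean plus 3 SD over all tested compounds, cut at about 24% in these data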;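 note: cytokine-independent growth of Ba/F3 cells driven by EpoR plus mutant JAK2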
# aSyn UTR inh = 5' untranslated region of α-synuclein, MLPCN primary screen; alpha-synuclein 5'UTR reporter, inhibitor activity; inhibition, % (tested at 7.5 µM); AID 1813; 300,000 tested, 0.82% active; in the data active = inhibition above about 60%;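 note: H4 neuroglioblastoma cells stably carrying SNCA 5'UTR luciferase fusion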
# APP transl inh = APP translation inhibition. inhibition, % at 2 µM. SH-SY5Y APP 5'UTR-luciferase reporter, luminescence. 190,000 tested, 0.82% active. AID 1285;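 active = inhibition above a set limit, derived from the sample mean plus 3 SD, cut at about 45% in these data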
# BaF3 tox = reduces parental Ba/F3 cell viability, JAK2V617F counter-screen. CellTiter-Glo ATP luminescence. inhibition, % at 5.6 µM. 220,000 tested, 1.1% active. AID 1486;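 active = inhibition above a per-campaign cutoff, the mean inhibition of all tested compounds plus 3 SD, cut at about 27% in these data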
# BaF3 parental 2 = parental Ba/F3 viability inhibition for JAK2V617F counter-screen | shares compounds with Ba/F3 V617F tox | 580 tested, 31% active | CellTiter-Glo luminescence; cells kept alive by added IL-3 | inhibition, % at 5.6 µM;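 active = cell growth inhibition above the hit limit set in the earlier mutant JAK2 cell screen, cut at about 27% in these data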
# JAK2V617F confrm = confirmation: loss of viability in JAK2V617F-dependent Ba/F3 cells. shares compounds with Ba/F3 V617F tox. Ba/F3 EpoR-JAK2V617F viability, CellTiter-Glo luminescence. inhibition, % at 5.6 µM. 580 tested, 66% active;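 active = mean inhibition above the hit cutoff derived in the earlier primary screen, cut at about 25% in these data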;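 note: higher means lower luminescence from reduced cell ATP and viability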
# KLF5 confirm = confirmation of KLF5 inhibitors; shares compounds with KLF5 inh; DLD-1 KLF5 promoter firefly luciferase reporter, luminescence; inhibition, % at 4 µM; 610 tested, 79% active; AID 1834;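 active = inhibition above a set limit taken from the earlier primary screen, cut at about 63% in these data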
# IEC-6 tox-2 = kills rat IEC-6 cells in KLF5 counter-screen. 610 tested, 56% active. inhibition, % at 4 µM. IEC-6 rat intestinal cells, viability luminescence. AID 1905. shares compounds with KLF5 inh; in the data active = inhibition above about 23%;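 note: cells exposed to compounds for 48 hours before viability read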
# IEC-6 tox confirm = IEC-6 cytotoxicity, confirmation assay; 1,900 tested, 63% active; inhibition, % at 5 µM; shares compounds with IEC-6 tox-1; IEC-6 rat intestinal epithelial viability, luminescence; AID 1907
# Hits are given with their value; n = inactive; x = not tested or not shown. Cut-off read from the data, not from the text of the source, unless noted: active = inhibition above about 22%; inactive = the rest.
SMILES,KLF5 inh,IEC-6 tox-1,Ba/F3 V617F tox,aSyn UTR inh,APP transl inh,BaF3 tox,BaF3 parental 2,JAK2V617F confrm,IEC-6 tox confirm,others
O=C(CCC1CCCC1)Nc1ccc(C(=O)NCc2cccnc2)cc1,n,85,31,72,n,n,30,100,46,
COc1ccccc1C1=NOC(COc2ccc3c(C)cc(=O)oc3c2)C1 (stereo unspecified),70.7,83.3,75.4,n,x,78.2,x,x,57.2,KLF5 confirm=81.3;IEC-6 tox-2=60.6
COc1ccc(/C=N/N(C)C2=NS(=O)(=O)c3ccccc32)cc1,n,n,x,n,x,x,x,x,x,
Nc1ccccc1NC1=CC(=O)CC(c2ccccc2)C1 (stereo unspecified),n,30.7,23.4,n,n,n,n,n,n,
NS(=O)(=O)c1ccc(N=Nc2ccc(O)c3ncccc23)cc1,80,46,x,64,x,x,x,x,n,KLF5 confirm=74;IEC-6 tox-2=n
Cn1c(NC(=O)c2ccc(F)cc2)nc2ccccc21,n,n,x,n,x,x,x,x,x,
COc1ccc(N(Cc2cc(=O)[nH]c3ccccc23)C(=O)CCl)cc1,n,n,x,n,x,x,x,x,x,
CCOC(=O)CN1C2=NCCN2c2ccccc21,79,n,n,n,n,n,x,x,x,KLF5 confirm=n;IEC-6 tox-2=n
COc1ccccc1C(=O)Nc1ccc2c(c1)nc(CCNC(=O)c1ccco1)n2C,n,69,x,n,x,x,x,x,53,
Cc1ccc(/C=N/NC(=O)Cc2c(F)cccc2Cl)s1,n,n,x,n,x,x,x,x,x,
COc1cc(C(=O)NCC(=O)N2CCN(S(=O)(=O)c3cc(C)ccc3C)CC2)cc(OC)c1OC,n,29.8,x,n,x,x,x,x,n,
COc1cccc(-n2cc(CN(C)Cc3nc(Cc4cccc(F)c4)no3)cn2)c1,n,n,n,n,n,n,x,x,x,
CC(=O)N1c2ccccc2C2(O)N=C(C)SC12 (stereo unspecified),n,n,n,n,n,n,x,x,x,
CCCS(=O)(=O)c1nnnn1-c1cccc(OC)c1,n,32.9,38.7,n,61.8,n,76.2,99.3,47.8,
COc1cccc(NC(=O)c2nc(SC)ncc2Cl)c1,n,n,x,n,x,x,x,x,x,
S=c1[nH]nc(CSCCOc2ccc(Cl)cc2Cl)o1,n,n,n,n,x,n,x,x,x,
O=C(Nc1ccccc1)C1=C(c2ccccc2)S(=O)(=O)CCS1(=O)=O,n,28,85,n,87,n,66,100,24,
CC(C)CCNC(=O)c1ccc(Cn2c(=S)[nH]c3ccccc3c2=O)cc1,n,n,x,n,x,x,x,x,x,
Cc1ccc(N2C(=O)N(CC(=O)Nc3c(C)cc(C)cc3Cl)C(=O)C2C)cc1 (stereo unspecified),x,x,x,n,x,x,x,x,x,
CCOc1cc(NC(=O)c2ccco2)c(OCC)cc1NC(=O)c1ccco1,n,n,x,n,x,x,x,x,x,
Cn1cccc1CC(=O)NNC(=S)NC(=O)c1ccccc1Br,n,n,n,n,n,n,x,x,x,
Cc1ccc(C(=O)N/N=C/c2cc(Br)ccc2O)cn1,83,84,x,n,x,x,x,x,n,KLF5 confirm=87;IEC-6 tox-2=n
CCOC(=O)Cc1nnc(NC(=O)c2ccccc2OC)s1,n,n,n,n,n,n,x,x,x,
CCn1c2ccccc2c2cc(Nc3cc(C)nc4ncnn34)ccc21,75,94,84,82,96,86,x,x,72,KLF5 confirm=82;IEC-6 tox-2=72
Cc1ccc(N(C(=O)CCl)C(C(=O)NC2CCCCC2)c2cccnc2)cc1C (stereo unspecified),n,79.8,85.9,n,n,n,76.6,100.0,63.1,
SMILES,KLF5 inh,IEC-6 tox-1,Ba/F3 V617F tox,aSyn UTR inh,APP transl inh,BaF3 tox,BaF3 parental 2,JAK2V617F confrm,IEC-6 tox confirm,others
O=C(Nc1ccc2nc(-c3cccs3)[nH]c2c1)c1cccs1,n,n,n,n,n,n,x,x,x,
CCN(CC)CCN1C(=O)C(O)=C(C(=O)c2cc3cccc(OC)c3o2)C1c1ccc(F)cc1 (stereo unspecified),n,n,n,n,x,n,x,x,x,
CN(C)S(=O)(=O)c1cccc(NC(=S)N/N=C/c2cc(Br)ccc2O)c1,64,n,59,69,x,n,95,84,x,KLF5 confirm=77;IEC-6 tox-2=23
COCCn1c(C)cc(C2=NNC(=Nc3ccc(Cl)cc3Cl)SC2)c1C,n,n,n,n,n,n,x,x,x,
O=C(CCCCCNc1nc(=S)[nH]c2ccccc12)NCc1ccccc1Cl,n,n,n,n,n,n,x,x,x,
CCc1cc(C(=O)N2CCCC(CCC(=O)N3CCN(c4ccccn4)CC3)C2)no1 (stereo unspecified),n,n,n,n,n,n,x,x,x,
Cc1ccc(Cl)c(OCC(=O)Nc2ccccc2N2CCCCC2)c1,x,x,x,n,x,x,x,x,x,
COc1ccc(-c2cnc3c(c2)CCC3(C#N)C#N)cc1,n,69.9,38.3,n,62.5,n,n,77.7,n,
COc1ccc(C2=NOC(C(=O)NCc3ccc(F)cc3)C2)cc1OC (stereo unspecified),85,88,79,82,96,82,x,x,58,KLF5 confirm=79;IEC-6 tox-2=63
O=[N+]([O-])c1ccc(Sc2nnnn2-c2ccccc2)nc1,n,38,69,n,94,n,29,100,44,
COc1ccc2c3c(cccc13)C(=O)N(O)C2=O,n,63,30,n,n,n,n,n,33,
COc1cc(/C=N/c2oc(C)c(C)c2C#N)cc(Br)c1O,n,n,x,n,x,x,x,x,x,
Cn1c(SCn2nnc3ccccc3c2=O)nc2ccccc2c1=O,n,n,n,n,n,n,x,x,x,
COc1ccccc1Nc1nc(-c2c(C)nc3ncccn23)cs1,n,n,55,n,n,n,33,59,x,
O=C(Nc1cccc2c1[nH]c1ccccc12)C(F)(F)F,n,n,53.1,n,n,n,n,52.2,x,
Cc1ccc(OCCN2C(=O)C(=O)c3cc(C)ccc32)cc1,n,90.6,24.8,n,84.3,n,57.4,99.5,46.4,
Cc1c(S(=O)(=O)Nc2ccc(Oc3ccccc3)cc2)c(=O)n(C)c(=O)n1C,n,n,x,n,x,x,x,x,x,
COc1cccc(C(=O)Nc2ccc(N3CCN(C(=O)c4cccs4)CC3)cc2)c1,63.4,77.3,x,n,x,x,x,x,34.5,KLF5 confirm=n;IEC-6 tox-2=35.1
C=CC[C@]12CC=CC(=O)[C@@]1(O)O[C@H](c1ccc(OC)c(OC)c1)[C@H]2C,x,x,x,n,x,x,x,x,x,
CCOC(=O)C(C)Oc1cccc2c(=O)n(CC(=O)NCc3ccco3)ccc12 (stereo unspecified),77,77,77,73,94,68,x,x,52,KLF5 confirm=80;IEC-6 tox-2=55
Cc1cc2nc3n(c2cc1C)CCCN3,n,n,x,n,x,x,x,x,x,
Cc1ccc(C(=O)Nc2nc3ccccc3[nH]2)cc1,86,n,x,68,x,x,x,x,x,KLF5 confirm=66;IEC-6 tox-2=n
CC1=CSC2=NC(=O)/C(=C/c3cccc(OC(=O)c4ccco4)c3)C(=N)N12,n,n,33.6,n,n,n,n,n,x,

# High-throughput results from PubChem.
